The values that follow come from PubChem BioAssay.

Calls of active or inactive are those of the source.

A short description of experiment [1]: small molecules captured by biotinylated probe aFSTL3 – biochemical, small-molecule microarray, fluorescence 635/667, stem cell growth factor project, primary screen (AID 1064).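 Note: measures binding of the biotinylated anti-FSTL3 antibody to printed compounds.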 The settings on record: higher = more signal.
Experiment [2] is described as follows: binders from COS7 lysate, DM2A8 probe, primary screen, torsin A project, cell lysate, small-molecule microarray, fluorescence 635/667 (AID 1065). To be noted: higher = more signal, COS7 lysate expressing mutant human TOR1A.
Experiment [3] is described as follows: small molecules captured by biotinylated probe aFGF2 – biochemical, small-molecule microarray, fluorescence 635/667, stem cell growth factor project, primary screen (AID 1067).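 Note: measures binding of biotinylated aFGF2 protein to printed compounds on slides; z-score merges feature fluorescence and signal-to-noise across triplicate slides.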 To be noted: higher = more signal.
Experiment [4] in a line: small molecules captured by biotinylated probe aFGF10 – biochemical, small-molecule microarray, fluorescence 635/667, stem cell growth factor project, primary screen (AID 1071).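 Note: score merges 667 nm spot intensity and signal to noise from triplicate slides.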 To be noted: higher = more signal.
Experiment [5] concerns the target Neurogenic locus notch homolog protein 2 (Homo sapiens) (UniProt Q04721). The experiment is described as follows: small molecules binding Notch2 protein – biochemical, small-molecule microarray, 635 nm fluorescence, stem cell growth factors, primary screen (AID 1073). To be noted: higher = more signal.
For experiment [6], the target named is Pro-neuregulin-1, membrane-bound isoform (Homo sapiens) (UniProt Q02297). Briefly: small molecules binding neuregulin-1 protein – biochemical, small-molecule microarray, fluorescence 635/667, psychiatric disease protein project, primary screen (AID 1075).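 Note: score combines 667 nm spot fluorescence with signal to noise.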 The settings on record: NRG1 binding, 635 nm fluorescence, higher = more signal.
Experiment [7] relates to Neuregulin-1 EGF-like domain. The experiment is described as follows: small molecules binding NRG1 EGF domain – biochemical, small-molecule microarray, 635 nm fluorescence, primary screen (AID 1081).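 Note: binding of the protein to compounds printed on small-molecule microarray slides.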 The settings on record: higher = more signal.
Experiment [8] in a line: FRG1 expression reporter modulators in myotubes – cell-based, C2C12 myotubes, firefly/Renilla luciferase, luminescence, FRG1 inhibition for FSHD, primary screen (AID 1084). To be noted: FRG1 promoter luciferase, higher = more signal, called active from +8 up or from −8 down.
Experiment [9] is described as follows: small molecules captured by biotinylated probe aFST – biochemical, small-molecule microarray, fluorescence 635/667, stem cell growth factor project, primary screen (AID 1086).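 Note: score merges 667 nm fluorescence with signal-to-noise of each printed compound spot.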 The settings on record: higher = more signal.
Experiment [10] can be described thus: binders of probe aHhip on microarray, primary screen, stem cell growth factor project, biochemical, small-molecule microarray, fluorescence 635/667 (AID 1087).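 Note: score merges spot fluorescence at 667nm with spot signal to noise ratio.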 To be noted: higher = more signal.
Experiment [11] relates to PRMT1 (protein arginine N-methyltransferase 1). The experiment is described as follows: small molecules binding arginine methyltransferase PRMT1 – biochemical, small-molecule microarray, 635 nm fluorescence, primary screen (AID 1088).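 Note: binding of Prmt1 protein to compounds spotted on small-molecule microarray slides.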 The settings on record: higher = more signal.
Experiment [12] in a line: growth effects on S. cerevisiae YJM789 – YJM789 clinical isolate, OD600, 24 h, basal, primary screen (AID 1089).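 Note: growth of clinical yeast isolate S. cerevisiae YJM 789 seeded 1000 cells per well; test concentration not given here.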 To be noted: higher = more signal, called active from +8 up or from −8 down.
Experiment [13] can be described thus: S. pombe growth modifiers, basal conditions – strain 972, OD600, 24 h, no modulator, primary screen (AID 1090).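 Note: basal condition with compound alone and no growth modifier present; test concentration not given here.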 The settings on record: S. pombe 972 growth, higher = more signal, called active from +8 up or from −8 down.
The nature of experiment [14]: budding yeast growth modifiers under rapamycin – strain BY4716, OD600, 96 h, primary screen (AID 1091). Note: test concentration not given here. The settings on record: S. cerevisiae BY4716 + rapamycin, higher = more signal, called active from +8 up or from −8 down.
The target in experiment [15] is Torsin-1A-interacting protein 2 (Homo sapiens) (UniProt Q8NFQ8). The experiment is described as follows: small molecules binding lysate-expressed LULL1 – cell lysate, human LULL1 lysate, 635/667 nm fluorescence, primary screen (AID 1092).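 Note: score merges per-feature 667 nm fluorescence with signal-to-noise.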 To be noted: small-molecule microarray, hLULL1 lysate binding, 635 nm fluorescence; higher = more signal.
A short description of experiment [16]: optical density change of DRC41 E. coli – strain DRC41, OD650, 24 h, E. coli filamentation project, primary screen (AID 1093).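 Note: MC1000 strain lacking acrAB efflux and sulA so SOS filamentation is blocked; test concentration not given here.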 The settings on record: E. coli DRC41 growth, higher = more signal, called active from +8 up or from −8 down.
A short description of experiment [17]: probe aLefty2 binding to arrayed compounds – biochemical, biotinylated probe, 635/667 nm fluorescence, primary screen (AID 1094).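 Note: score merges spot fluorescence near 667 nm with spot signal-to-noise ratio.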 To be noted: small-molecule microarray, higher = more signal.
Experiment [18] relates to Noggin (protein binding on small-molecule microarray). Briefly: small molecules binding Noggin protein – biochemical, 635/667 nm fluorescence, primary screen (AID 1095).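 Note: score merges 667 nm feature fluorescence with signal to noise over triplicate slides.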 The settings on record: 635 nm fluorescence, higher = more signal.
In experiment [19] the target is Neurogenic locus notch homolog protein 3 (Homo sapiens) (UniProt Q9UM47). Briefly: small molecules binding NOTCH3 protein – biochemical, 635/667 nm fluorescence, primary screen (AID 1096). To be noted: small-molecule microarray, 635 nm fluorescence, higher = more signal.
Experiment [20] is described as follows: probe aEGFR binding to arrayed compounds – biochemical, biotinylated probe, 635/667 nm fluorescence, primary screen (AID 1097).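 Note: probe is a biotinylated anti-EGFR antibody binding compounds printed on slides; score combines fluorescence near 667 nm and signal to noise of each spot.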 To be noted: small-molecule microarray, higher = more signal.

Neurogenic locus notch homolog protein 3 (Homo sapiens), sequence (Q9UM47 whole entry, looked up): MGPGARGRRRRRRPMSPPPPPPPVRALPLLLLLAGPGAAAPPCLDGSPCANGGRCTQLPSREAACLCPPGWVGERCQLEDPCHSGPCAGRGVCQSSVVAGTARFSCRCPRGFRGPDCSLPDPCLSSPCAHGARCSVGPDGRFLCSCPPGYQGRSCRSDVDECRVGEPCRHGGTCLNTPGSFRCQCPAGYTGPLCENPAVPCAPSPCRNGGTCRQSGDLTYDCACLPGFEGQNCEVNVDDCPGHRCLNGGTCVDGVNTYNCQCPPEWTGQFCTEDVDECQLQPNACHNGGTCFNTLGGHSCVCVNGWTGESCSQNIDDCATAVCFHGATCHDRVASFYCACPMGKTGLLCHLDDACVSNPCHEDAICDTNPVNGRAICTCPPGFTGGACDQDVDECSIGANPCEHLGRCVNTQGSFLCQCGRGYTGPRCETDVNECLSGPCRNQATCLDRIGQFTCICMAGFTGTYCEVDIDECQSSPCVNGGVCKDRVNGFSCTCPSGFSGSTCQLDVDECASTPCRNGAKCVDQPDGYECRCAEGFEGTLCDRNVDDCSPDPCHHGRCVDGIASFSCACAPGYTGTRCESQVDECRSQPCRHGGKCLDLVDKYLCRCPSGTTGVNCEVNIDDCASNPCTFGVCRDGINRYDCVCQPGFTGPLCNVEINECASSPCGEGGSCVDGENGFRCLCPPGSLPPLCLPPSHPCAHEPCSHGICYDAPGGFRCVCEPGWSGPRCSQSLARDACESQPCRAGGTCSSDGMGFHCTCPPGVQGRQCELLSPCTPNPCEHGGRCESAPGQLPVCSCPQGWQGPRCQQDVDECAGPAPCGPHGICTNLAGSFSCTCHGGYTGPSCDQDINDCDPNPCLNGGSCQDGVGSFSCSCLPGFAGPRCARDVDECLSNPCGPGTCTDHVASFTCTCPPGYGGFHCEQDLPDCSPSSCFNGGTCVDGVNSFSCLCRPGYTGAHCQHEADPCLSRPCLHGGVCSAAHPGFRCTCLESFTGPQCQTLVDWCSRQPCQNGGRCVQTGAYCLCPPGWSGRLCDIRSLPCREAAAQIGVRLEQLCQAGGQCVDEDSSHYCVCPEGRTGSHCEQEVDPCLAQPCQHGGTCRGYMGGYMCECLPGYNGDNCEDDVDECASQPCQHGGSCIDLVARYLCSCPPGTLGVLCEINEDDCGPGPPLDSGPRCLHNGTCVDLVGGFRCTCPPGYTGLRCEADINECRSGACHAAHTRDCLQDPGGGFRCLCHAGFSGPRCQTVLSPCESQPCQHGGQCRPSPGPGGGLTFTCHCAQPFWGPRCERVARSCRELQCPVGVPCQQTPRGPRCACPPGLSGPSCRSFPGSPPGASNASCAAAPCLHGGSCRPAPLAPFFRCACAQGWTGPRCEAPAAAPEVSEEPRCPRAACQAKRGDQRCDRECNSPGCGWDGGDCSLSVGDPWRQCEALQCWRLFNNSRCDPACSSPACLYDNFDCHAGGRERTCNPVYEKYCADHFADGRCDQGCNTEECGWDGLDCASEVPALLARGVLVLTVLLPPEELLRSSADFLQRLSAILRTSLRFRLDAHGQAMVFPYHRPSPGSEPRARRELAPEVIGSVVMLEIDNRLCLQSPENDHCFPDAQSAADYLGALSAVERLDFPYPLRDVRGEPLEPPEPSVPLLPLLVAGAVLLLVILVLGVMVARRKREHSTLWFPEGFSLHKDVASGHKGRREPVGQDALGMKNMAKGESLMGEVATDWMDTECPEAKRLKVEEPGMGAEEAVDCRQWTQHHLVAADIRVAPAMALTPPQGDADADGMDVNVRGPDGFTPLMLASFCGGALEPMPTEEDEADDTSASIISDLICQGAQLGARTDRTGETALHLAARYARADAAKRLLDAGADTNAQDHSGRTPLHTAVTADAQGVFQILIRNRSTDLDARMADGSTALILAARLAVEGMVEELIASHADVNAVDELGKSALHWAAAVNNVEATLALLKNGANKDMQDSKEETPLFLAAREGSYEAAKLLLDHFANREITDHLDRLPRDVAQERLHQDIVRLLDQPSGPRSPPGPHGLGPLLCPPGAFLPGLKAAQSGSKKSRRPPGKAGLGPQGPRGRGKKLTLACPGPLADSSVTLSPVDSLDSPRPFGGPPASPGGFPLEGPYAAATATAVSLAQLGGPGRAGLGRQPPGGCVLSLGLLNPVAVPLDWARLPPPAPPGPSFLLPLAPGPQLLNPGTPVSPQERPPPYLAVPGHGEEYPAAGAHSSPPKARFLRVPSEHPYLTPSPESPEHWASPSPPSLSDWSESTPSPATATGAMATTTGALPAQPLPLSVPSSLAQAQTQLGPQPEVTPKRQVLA
Neurogenic locus notch homolog protein 2 (Homo sapiens), sequence (Q04721 whole entry, looked up, canonical isoform): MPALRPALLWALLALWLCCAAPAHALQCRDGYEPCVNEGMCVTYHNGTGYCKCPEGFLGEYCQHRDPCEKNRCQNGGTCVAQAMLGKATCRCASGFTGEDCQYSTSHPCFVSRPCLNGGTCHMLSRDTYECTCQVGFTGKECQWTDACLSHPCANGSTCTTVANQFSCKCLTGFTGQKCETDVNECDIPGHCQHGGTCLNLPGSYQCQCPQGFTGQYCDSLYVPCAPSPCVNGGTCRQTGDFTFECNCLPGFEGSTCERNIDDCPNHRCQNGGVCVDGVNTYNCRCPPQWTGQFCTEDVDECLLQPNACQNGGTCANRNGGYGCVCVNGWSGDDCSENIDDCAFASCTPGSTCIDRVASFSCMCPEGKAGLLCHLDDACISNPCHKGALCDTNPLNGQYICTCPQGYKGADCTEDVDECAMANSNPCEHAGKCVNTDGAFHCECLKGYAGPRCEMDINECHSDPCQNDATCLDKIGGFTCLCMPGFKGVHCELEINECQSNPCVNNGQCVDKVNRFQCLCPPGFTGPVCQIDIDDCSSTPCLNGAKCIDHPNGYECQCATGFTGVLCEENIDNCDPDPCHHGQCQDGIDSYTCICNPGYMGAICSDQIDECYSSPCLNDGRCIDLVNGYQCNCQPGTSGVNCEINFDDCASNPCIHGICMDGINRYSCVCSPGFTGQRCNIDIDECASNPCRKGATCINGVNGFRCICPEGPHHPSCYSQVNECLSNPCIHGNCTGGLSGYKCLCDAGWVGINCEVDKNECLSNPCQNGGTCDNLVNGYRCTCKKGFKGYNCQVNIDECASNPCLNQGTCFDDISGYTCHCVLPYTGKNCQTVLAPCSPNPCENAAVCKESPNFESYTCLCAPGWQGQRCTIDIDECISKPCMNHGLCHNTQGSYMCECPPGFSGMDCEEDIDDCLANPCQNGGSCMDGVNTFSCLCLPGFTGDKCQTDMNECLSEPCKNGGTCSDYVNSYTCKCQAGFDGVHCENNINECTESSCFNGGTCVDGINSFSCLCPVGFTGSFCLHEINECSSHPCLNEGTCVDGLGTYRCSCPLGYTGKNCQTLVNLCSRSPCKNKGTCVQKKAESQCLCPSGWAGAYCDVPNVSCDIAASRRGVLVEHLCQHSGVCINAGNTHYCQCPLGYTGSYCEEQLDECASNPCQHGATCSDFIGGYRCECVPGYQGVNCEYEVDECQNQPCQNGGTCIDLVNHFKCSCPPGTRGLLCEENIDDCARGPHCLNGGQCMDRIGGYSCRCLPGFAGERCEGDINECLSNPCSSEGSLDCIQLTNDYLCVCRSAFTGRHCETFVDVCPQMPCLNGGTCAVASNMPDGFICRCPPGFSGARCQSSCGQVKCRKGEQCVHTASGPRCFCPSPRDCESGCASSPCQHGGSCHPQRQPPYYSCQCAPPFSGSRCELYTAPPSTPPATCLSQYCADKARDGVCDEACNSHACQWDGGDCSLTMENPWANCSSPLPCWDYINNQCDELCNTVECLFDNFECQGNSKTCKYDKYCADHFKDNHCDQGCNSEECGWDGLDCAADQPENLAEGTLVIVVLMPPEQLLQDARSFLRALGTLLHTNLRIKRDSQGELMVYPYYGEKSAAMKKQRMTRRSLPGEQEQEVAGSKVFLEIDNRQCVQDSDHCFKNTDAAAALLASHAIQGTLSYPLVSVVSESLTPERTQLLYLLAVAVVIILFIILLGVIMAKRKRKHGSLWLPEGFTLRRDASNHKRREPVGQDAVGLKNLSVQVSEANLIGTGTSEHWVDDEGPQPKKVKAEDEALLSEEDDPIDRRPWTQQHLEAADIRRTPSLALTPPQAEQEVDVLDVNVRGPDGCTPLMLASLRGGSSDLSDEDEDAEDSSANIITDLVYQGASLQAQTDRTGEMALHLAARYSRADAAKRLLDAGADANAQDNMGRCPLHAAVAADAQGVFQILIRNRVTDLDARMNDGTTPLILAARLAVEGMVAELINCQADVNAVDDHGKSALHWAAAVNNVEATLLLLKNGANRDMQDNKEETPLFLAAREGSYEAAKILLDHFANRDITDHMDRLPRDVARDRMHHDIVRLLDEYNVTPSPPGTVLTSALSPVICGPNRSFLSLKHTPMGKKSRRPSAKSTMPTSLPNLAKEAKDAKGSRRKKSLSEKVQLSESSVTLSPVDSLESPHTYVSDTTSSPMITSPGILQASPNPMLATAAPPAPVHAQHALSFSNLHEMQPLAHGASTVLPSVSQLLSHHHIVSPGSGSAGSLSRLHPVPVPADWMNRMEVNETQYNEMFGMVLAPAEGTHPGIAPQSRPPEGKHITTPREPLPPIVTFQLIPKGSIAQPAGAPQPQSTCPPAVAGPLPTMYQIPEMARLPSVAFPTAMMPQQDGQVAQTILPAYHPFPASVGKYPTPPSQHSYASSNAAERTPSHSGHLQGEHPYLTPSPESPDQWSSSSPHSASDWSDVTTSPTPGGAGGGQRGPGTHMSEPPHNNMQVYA

Turning to `O=C1OCC=C[C@H]2OC34C=CCN(c5ccc(Cl)cc5)C(=O)[C@H]3N(CCCCCCO)C(=O)[C@@H]4[C@@H]12` (stereo not given in full), the composite z-score in experiment [1] was 1.06; in experiment [2], -0.793; in experiment [3], -0.163; in experiment [4], -0.688; in [5] it was -0.737; in experiment [6] it was 2.26. Further, the composite z-score in [7] was 1.53; in [9], -0.455; in experiment [10] it was -0.271; in [11] it was -1.01; in [15], 1.92; in [17], -0.0936. In addition, the composite z-score was -1.51 in experiment [18], -0.464 in experiment [19] and -0.273 in [20]. Also, the z-score in experiment [8] is 1.16 (inactive); in experiment [12] it was -0.88 (inactive); in experiment [13] it was -1.63 (inactive); in experiment [14], -0.787 (inactive); in [16], 0.437 (inactive).

With `CCOC(=O)C1=C[C@@H](C(C)C)N(S(=O)(=O)c2ccc(C)cc2)[C@H]1c1ccc(C(C)C)cc1`, the composite z-score in experiment [1] was -0.462; in experiment [2], 0.352; in experiment [3] it was -0.0647; in experiment [4], 0.543; in [5], 1.52; in experiment [6], 0.609. For the same molecule, the composite z-score is 0.683 in [7]; 0.937 in [9]; -0.0754 in [10]; 1.25 in [11]; 3.02 in experiment [15]; 0.112 in experiment [17]. Moreover, the composite z-score in experiment [18] is 0.75; in [19], 1.09; in experiment [20], -0.0381. The z-score in experiment [8] was -1.89 (inactive); in [12] it was 0.129 (inactive); in [13], 2.04 (inactive); in experiment [14], 0.612 (inactive); in experiment [16], -0.35 (inactive).

In the case of `C[C@H]1NC(=O)[C@H](Cc2ccccc2)NC(=O)[C@@]23C(=O)N[C@@H](Cc4ccccc4)C2[C@H](C)[C@@]2(C)O[C@H]2C3/C=C/C/C=C\CNC1=O` (stereo not given in full), the composite z-score in [1] is -0.231; in experiment [2] it was 0.32; in experiment [3], -0.0878; in [4], -0.32; in experiment [5] it was -0.221; in experiment [6] it was -0.547. Also, the composite z-score in experiment [7] was -0.867; in experiment [9], -0.146; in experiment [10] it was 0.238; in experiment [11], -0.839; in experiment [15], -1.32; in experiment [17], -0.0724. Besides, the composite z-score in experiment [18] was -0.389; in [19] it was -0.795; in experiment [20], -0.183. For the same molecule, the z-score in [8] was 0.049 (inactive); in experiment [12], 0.967 (inactive); in [13], 0.266 (inactive); in experiment [14], 0.865 (inactive); in experiment [16], 1 (inactive).

For the molecule `CC(C)N1C(=O)C[C@@](C(=O)NCc2ccccc2)(c2ccc([N+](=O)[O-])cc2)[C@H]1c1ccc(CO)cc1`, the composite z-score was 0.539 in [1]; 1.22 in [2]; -0.138 in experiment [3]; -0.136 in experiment [4]; 0.0796 in [5]; -0.524 in experiment [6]. The composite z-score in experiment [7] was 1.25; in experiment [9], -0.699; in [10] it was -0.201; in experiment [11], 1.01; in [15] it was 3.48; in experiment [17], 0.16. Besides, the composite z-score in experiment [18] was -0.112; in experiment [19] it was 0.199; in experiment [20], -0.167. For the same molecule, the z-score in experiment [8] is 0.167 (inactive); in experiment [12] it was 0.296 (inactive); in experiment [13], -0.203 (inactive); in experiment [14], -0.881 (inactive); in [16] it was 0.796 (inactive).

For the molecule `COCCOC(=O)N1C(=O)[C@@]2(c3cc(C#CCNC(N)=O)ccc31)[C@H](C(=O)N1CCc3cc(OC)c(OC)cc3C1)[C@H]1C(=O)O[C@H](c3ccccc3)[C@H](c3ccccc3)N1[C@@H]2c1ccc(OCCO)cc1`, the composite z-score in [1] was -0.222; in experiment [2], 0.388; in [3], -0.0293; in experiment [4] it was 0.392; in experiment [5], 0.578; in [6] it was 0.0155. Also, the composite z-score in experiment [7] is 0.172; in experiment [9] it was 0.536; in [10], 0.12; in experiment [11], 1.08; in experiment [15], 0.277; in [17], -0.0163. In addition, the composite z-score in experiment [18] is 1.3; in experiment [19], 1.13; in experiment [20] it was -0.0734. The z-score in experiment [8] was 0.363 (inactive); in experiment [12], 0.854 (inactive); in experiment [13], 0.575 (inactive); in [14], 4.41 (inactive); in experiment [16], 0.692 (inactive).

With `CCCC[C@H]1OB(O)C[C@H]2C1=C(C)C[C@H]1C(=O)N(Cc3ccccc3)C(=O)[C@H]12`, the composite z-score was -0.573 in experiment [1]; 0.383 in experiment [2]; 0.0171 in experiment [3]; 0.951 in [4]; 0.316 in experiment [5]; 0.421 in [6]. Further, the composite z-score in [7] was 0.795; in experiment [9] it was 0.267; in [10], 0.312; in experiment [11], 0.705; in experiment [15], 0.342; in experiment [17], -0.102. Further, the composite z-score in [18] was determined as 0.919; in [19], 0.666; in experiment [20] it was 0.0215. Further, the z-score was 0.758 (inactive) in [8]; -0.482 (inactive) in [12]; -1.33 (inactive) in experiment [13]; -1.04 (inactive) in [14]; 1.75 (inactive) in experiment [16].
